Test results from PubChem BioAssay (EPA / NIEHS).
“And” between values parts separate entries of the source, which are not always exact repeats. Equal values may be shown once. Records with an inconclusive call do not appear. Where a structure was tested more than once in an assay, its records may differ in their call. The source made the active and inactive calls. How the source made its calls, unless noted: active means hit-call score of the fitted dose curve at least 0.9, where 1 is the maximum; inconclusive means response in the unintended direction; inactive means score below 0.9.

Assays:
[1] = read-out: Cellular tumor antigen p53 (Homo sapiens) (UniProt P04637); assay: LTEA_HepaRG_TP53: Life Technologies and Expression Analysis (LTEA) Assay for Tumor Protein P53 (TP53) using HepaRG (AID 2283537; active means hit-call score of the fitted dose curve at least 0.9, where 1 is the maximum; inactive means score below 0.9); conditions: mRNA level, 48 h; actives raise or lower the signal
Procedure, shortened: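 Gain or loss of TP53 mRNA signal is scored relative to 0.5% DMSO after 48 h chemical treatment of HepaRG liver cells, tested in duplicate at eight half-log concentrations up to 100 uM.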

[2] = read-out: UDP glucuronosyltransferase (UGT1A1), UGT1A1 (gene 54658); assay: LTEA_HepaRG_UGT1A1: Life Technologies and Expression Analysis (LTEA) Assay for UDP glucuronosyltransferase (UGT1A1) using HepaRG (AID 2283538; active means hit-call score of the fitted dose curve at least 0.9, where 1 is the maximum; inactive means score below 0.9); conditions: mRNA level, 48 h; actives raise or lower the signal
Procedure, shortened: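 mRNA induction or loss of UGT1A1, by TaqMan qRT-PCR, in duplicate HepaRG wells after 48 h exposure to half-log dilutions topping at 100 uM; DMSO (0.5%) served as baseline.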

[3] = read-out: UDP glucuronosyltransferase (UGT1A6), UGT1A6 (gene 54578); assay: LTEA_HepaRG_UGT1A6: Life Technologies and Expression Analysis (LTEA) Assay for UDP glucuronosyltransferase (UGT1A6) using HepaRG (AID 2283539; active means hit-call score of the fitted dose curve at least 0.9, where 1 is the maximum; inactive means score below 0.9); conditions: mRNA level, 48 h; actives raise or lower the signal
Procedure, shortened: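 qRT-PCR readout of UGT1A6 mRNA (normalized to ACTB/GAPDH/POLR2A) in differentiated HepaRG cells after 48 h chemical exposure; 8 concentrations, top 100 uM, half-log steps, 0.5% DMSO. Bidirectional curve fit relative to DMSO baseline.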

[4] = read-out: X-box binding protein 1 (XBP1), XBP1 (gene 7494); assay: LTEA_HepaRG_XBP1: Life Technologies and Expression Analysis (LTEA) Assay for X-box binding protein 1 (XBP1) using HepaRG (AID 2283540; active means hit-call score of the fitted dose curve at least 0.9, where 1 is the maximum; inactive means score below 0.9); conditions: mRNA level, 48 h; actives raise or lower the signal
Procedure, shortened: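 HepaRG, 48 h exposure, 8-pt half-log CRC top 100 uM, 0.5% DMSO vehicle, duplicates. Readout: TaqMan qRT-PCR of XBP1 mRNA, housekeeping-normalised (ACTB/GAPDH/POLR2A); bidirectional fit vs DMSO baseline.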

[5] = LTEA_HepaRG_LDH_cytotoxicity: Cytotoxicity Assessment in the Life Technologies and Expression Analysis (LTEA) Assay (AID 2283563);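 on AC50: LDH activity released into spent culture medium as a marker of cell death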
Procedure, shortened: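 HepaRG (human liver line), 48 h exposure, 8-pt half-log series from 100 uM, 0.5% DMSO vehicle, duplicates. Read-out: LDH in spent medium. Positive-direction fit vs DMSO baseline.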

[6] = TOX21_p53_BLA_p2_viability: Viability Assessment in the Tox21 HCT-116 p53 Agonism Beta-lactamase Assay, Phase 2 (AID 2283591);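 further: actives lower the ATP signal meaning cytotoxicity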
Procedure, shortened: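 HCT-116 p53-bla cells (4000/well) rested 5 h at 37C, then received compounds in DMSO (217-fold dilution) for 16 h at 37C, 5% CO2. After the CCF4 read, CellTiter-Glo was added; ATP luminescence was read after 30 min at room temperature.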

[7] = target: Cellular tumor antigen p53 (Homo sapiens) (UniProt P04637); assay: TOX21_p53_BLA_p2_ratio: Tox21 HCT-116 p53 Agonism Beta-lactamase Assay, Ratio, Phase 2 (AID 2283592)
Procedure, shortened: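 Readout: blue/green (460/530 nm) FRET emission ratio after 2 h CCF4-AM loading at room temperature, excitation 405 nm. HCT116 p53 bla cells, 16 h compound exposure at 37C, 5% CO2; agonist direction fitted against DMSO baseline.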

[8] = TOX21_p53_BLA_p3_viability: Viability Assessment in the Tox21 HCT-116 p53 Agonism Beta-lactamase Assay, Phase 3 (AID 2283593);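 further: cells exposed to compound for 16 h before reading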
Procedure, shortened: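 HCT-116 cells (4000/well) rested 5 h at 37C, then got DMSO compounds by pin tool (217-fold dilution) for 16 h at 37C, 5% CO2. After the bla read, CellTiter-Glo was added and luminescence read at 30 min, room temperature.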

[9] = target: Cellular tumor antigen p53 (Homo sapiens) (UniProt P04637); assay: TOX21_p53_BLA_p3_ratio: Tox21 HCT-116 p53 Agonism Beta-lactamase Assay, Ratio, Phase 3 (AID 2283596)
Procedure, shortened: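 Cells were seeded at 4000/well, rested 5 h at 37C, then dosed with DMSO compound solutions (217-fold dilution) for 16 h. CCF4-AM substrate was loaded for 2 h at room temperature, and the 460/530 nm emission ratio was fitted for gain of signal versus DMSO.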

[10] = ATG_XTT_Cytotoxicity: Cytotoxicity Assessment in the Attagene TRANS-FACTORIAL HepG2 Assay (AID 2283584);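 on AC50: cells exposed to compound for 24 h before reading; active means loss of viability signal versus DMSO baseline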
Procedure, shortened: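 XTT readout of cell number in transfected HepG2 cells, 24 h post-dosing; DMSO serves as negative control and baseline, with activity taken as loss of viability signal.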

Measured: AC50

Cellular tumor antigen p53 (Homo sapiens), sequence (P04637 whole entry, looked up): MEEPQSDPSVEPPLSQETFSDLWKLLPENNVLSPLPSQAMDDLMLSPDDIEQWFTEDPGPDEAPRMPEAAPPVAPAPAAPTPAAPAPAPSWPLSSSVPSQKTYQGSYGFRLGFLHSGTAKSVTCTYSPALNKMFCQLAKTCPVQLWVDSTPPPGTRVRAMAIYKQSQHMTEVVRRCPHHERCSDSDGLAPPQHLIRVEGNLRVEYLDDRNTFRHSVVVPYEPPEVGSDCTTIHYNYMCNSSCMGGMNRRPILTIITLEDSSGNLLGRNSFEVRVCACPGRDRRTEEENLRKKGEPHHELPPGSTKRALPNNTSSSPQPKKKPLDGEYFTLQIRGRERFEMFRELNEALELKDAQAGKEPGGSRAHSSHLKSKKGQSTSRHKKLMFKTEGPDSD

N#CSCSC#N
inactive: [1] | [2] | [3] | [4]
active: [5] 75.7 µM | [6] 54.8 µM and 70.4 µM | [7] 19 µM and 15.5 µM | [8] 60.7 µM and 78.2 µM | [9] 14.9 µM and 8.68 µM

CSC1=N[C@@](C)(c2ccccc2)C(=O)N1Nc1ccccc1
active: [1] 28.4 µM | [2] 32.1 µM | [3] 33.2 µM | [5] 32.4 µM
not listed: [10]
inactive: all other assays above

CSc1nc(NC(C)C)nc(NC(C)C)n1
active: [2] 2.47 µM | [4] 50 µM
inactive: [1] | [3] | [5] | [7] | [9]

O=c1ccc(=O)[nH][nH]1
not listed: [10]
inactive: all other assays above

Cc1ccn2nc(S(=O)(=O)Nc3c(F)cccc3F)nc2n1
inactive: [2] | [3] | [4] | [5]

CN(C)C(=O)Nc1cccc(C(F)(F)F)c1
inactive: [1] | [3] | [5] | [7] | [9]
active: [2] 1.22 µM

CC1=NNC(=O)N(/N=C/c2cccnc2)C1
inactive: [1] | [2] | [3] | [5] | [7] | [9]

FC(F)C(F)(F)OCC(Cn1cncn1)c1ccc(Cl)cc1Cl (stereo not given)
inactive: [6] | [7] | [8] | [9]
active: [1] 31.5 µM | [2] 38.1 µM | [3] 76.8 µM | [5] 75.2 µM

CCCCOC(=O)c1ccccc1C(=O)O
active: [2] 17 µM
not listed: [4] | [8] | [10]
inactive: all other assays above

CNC(=O)Oc1cccc2c1OC(C)(C)O2
inactive: [1] | [2] | [3] | [5] | [7] | [9]

CCOP(=O)(OCC)Oc1cc(C)nc(C(C)C)n1
not listed: [4] | [6] | [10]
inactive: all other assays above

CCCCSP(=O)(SCCCC)SCCCC
active: [5] 63.5 µM
not listed: [4] | [8] | [10]
inactive: all other assays above

CCCCN(CC)c1c([N+](=O)[O-])cc(C(F)(F)F)cc1[N+](=O)[O-]
active: [2] 32.2 µM
not listed: [4] | [6] | [10]
inactive: all other assays above

CCOP(=O)(SC(C)CC)N1CCSC1=O (stereo not given)
inactive: [2] | [3] | [4] | [5]

CC(C)=CC1C(C(=O)OCN2C(=O)C3=C(CCCC3)C2=O)C1(C)C (stereo not given)
not listed: [4] | [10]
inactive: all other assays above

Nc1nc(N)nc(NC2CC2)n1
not listed: [4] | [10]
inactive: all other assays above

COc1cc(OC)nc(Sc2cccc(Cl)c2C(=O)O)n1
not listed: [4] | [10]
inactive: all other assays above

S=C1NCCN1
not listed: [4] | [10]
inactive: all other assays above

COP(=O)(OC)OC(Br)C(Cl)(Cl)Br (stereo not given)
inactive: [2] | [3] | [5]

CNc1cnn(-c2cccc(C(F)(F)F)c2)c(=O)c1Cl
active: [2] 16.1 µM
not listed: [4] | [6] | [10]
inactive: all other assays above

C=C(C)[C@H]1Cc2c(ccc3c2O[C@@H]2COc4cc(OC)c(OC)cc4[C@@H]2C3=O)O1
active: [2] 23.7 µM | [3] 23.4 µM | [5] 6.74 µM
inactive: [4]

CC[C@H](C)[C@H]1O[C@]2(C=C[C@@H]1C)C[C@@H]1C[C@@H](C/C=C(\C)[C@@H](O[C@H]3C[C@H](OC)[C@@H](O[C@H]4C[C@H](OC)[C@@H](NC)[C@H](C)O4)[C@H](C)O3)[C@@H](C)/C=C/C=C3\CO[C@@H]4[C@H](O)C(C)=C[C@@H](C(=O)O1)[C@]34O)O2
active: [1] 86.7 µM | [2] 12.7 µM | [3] 12.5 µM | [5] 18.2 µM | [6] 13.5 µM | [7] 59.1 µM | [8] 14.4 µM | [9] 54.1 µM

O=C(O)c1cc(Oc2ccc(C(F)(F)F)cc2Cl)ccc1[N+](=O)[O-]
inactive: [3] | [5]
active: [2] 22.7 µM

CC(C1CC1)C(O)(Cn1cncn1)c1ccc(Cl)cc1 (stereo not given)
not listed: [4] | [7] | [10]
inactive: all other assays above

CCOC(=O)CC(SP(=O)(OC)OC)C(=O)OCC (stereo not given)
not listed: [4] | [10]
inactive: all other assays above

CCc1cccc(CC)c1N(COC)C(=O)CCl
active: [2] 66.5 µM
inactive: [3] | [5]

C[N+]1(C)CCCCC1
inactive: [1] | [2] | [3] | [5] | [7] | [9]

CCCSP(=O)(OCC)SCCC
active: [2] 22.8 µM
inactive: [3] | [4] | [5]

CCCSP(=O)(OCC)Oc1ccc(Br)cc1Cl (stereo not given)
active: [2] 15.1 µM
not listed: [4] | [8] | [10]
inactive: all other assays above

CCc1cnc(C2=NC(C)(C(C)C)C(=O)N2)c(C(=O)O)c1 (stereo not given)
inactive: [2] | [3] | [5]

CN(C)NC(=O)CCC(=O)O
not listed: [4] | [10]
inactive: all other assays above

CCOP(=S)(OCC)OC(Cl)C(Cl)(Cl)Cl (stereo not given)
active: [2] 30.7 µM
not listed: [4] | [6] | [10]
inactive: all other assays above

CC(C)[C@H](C(=O)O[C@H](C#N)c1cccc(Oc2ccccc2)c1)c1ccc(Cl)cc1
inactive: [1] | [3] | [5] | [7] | [8]
active: [2] 23.8 µM

Nc1c(Cl)cc([N+](=O)[O-])cc1Cl
inactive: [5] | [10]
active: [2] 11.4 µM | [3] 78.1 µM

CC(Oc1cccc(Cl)c1)C(=O)O (stereo not given)
inactive: [1] | [3] | [5] | [7] | [9]
active: [2] 10.1 µM

O=[N+]([O-])c1cc(C(F)(F)F)c(Cl)c([N+](=O)[O-])c1Nc1ncc(C(F)(F)F)cc1Cl
active: [2] 79.5 µM | [3] 73.6 µM | [5] 48.4 µM | [10] 38.8 µM

CN(C)[C@@H]1C(=O)C(C(N)=O)=C(O)[C@@]2(O)C(=O)C3=C(O)c4c(O)cccc4[C@@](C)(O)[C@H]3[C@H](O)[C@@H]12
inactive: [2] | [3] | [5] | [10]

CCOP(=S)(OCC)SCCSCC
inactive: [1] | [2] | [3] | [6] | [7] | [9]

CCOP(=S)(OCC)Oc1ccc([N+](=O)[O-])cc1
active: [2] 10.6 µM | [7] 89.3 µM
inactive: [1] | [3] | [5] | [6] | [7] | [8] | [9]

CCOP(=S)(Oc1cnc(C(C)(C)C)nc1)OC(C)C (stereo not given)
inactive: [1] | [2] | [3] | [5] | [7]
